About 83,000 compounds went through this panel and 20% of them were active in at least one assay; those are over-represented in the sample as a whole.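 Step 1: grow cells in 96-well plates. Step 2: add test compound at a single concentration. Step 3: incubate 48 h. Step 4: record percent growth.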 Values without a mark were called inactive. The source made the active and inactive calls. The calls were made as follows: active = growth percent below 10; inactive = the rest.
Tested on: HCC-2998 colon
Experiment: NCI-60 one-dose screen, 48 h (100 = growth as untreated, 0 = no growth, -100 = all killed)
Conditions: 10 µM unless noted

SMILES	growth
CC(=O)CC(=O)SC1=NCCS1	112%
CCCCCCCCCCCCCCNC(=O)Nc1ccc(Cl)c(Cl)c1	14.5%
O=S(=O)(NCc1ccccc1)c1ncnc2nc[nH]c12	101%
Cc1cc(-c2ccc(N=Nc3c(S(=O)(=O)O)cc4cc(S(=O)(=O)O)cc(N)c4c3O)c(C)c2)ccc1N=Nc1cc(S(=O)(=O)O)c2ccccc2c1O	104%
CC1=C/C(=C(\c2cc(C)c(O)c(C(=O)O)c2)c2c(Cl)cccc2Cl)C=C(C(=O)O)C1=O	110%
O=C(Nc1ccccc1)Nc1ccc(C(=O)/C=C/c2ccc(N3CCCC3)cc2)cc1	81.4%
CC(C)(C)c1cc(C(=O)Nc2ccc(C(=O)NCCN)cc2)cc(C(C)(C)C)c1	1.78% (active)
C[C@@H]1C[C@H]2C(=O)O[C@@H](C)[C@H](NC(=O)[C@H](Cc3cc(F)cc(F)c3)NC(=O)Nc3ccc(Cl)cc3F)C(=O)N3C[C@H](O)C[C@H]3C(=O)N3CCN(C)C[C@H]3C(=O)N[C@@H](C)C(=O)N2C1	32.8%
C=C(C)[C@@H]1CC[C@]2(COC(=O)c3ccccc3C(=O)O)CC[C@]3(C)[C@H](CC[C@@H]4[C@@]5(C)CC[C@H](OC(=O)c6ccccc6C(=O)O)C(C)(C)[C@@H]5CC[C@]43C)[C@@H]12	4.42% [100 µM] (active)
C[C@H]1[C@H](C)CC[C@]2(C(=O)N3CCN(C)CC3)CC[C@]3(C)C(=CC[C@@H]4[C@@]5(C)C/C(=C/c6ccco6)C(=O)C(C)(C)[C@@H]5CC[C@]43C)[C@H]12	38.2% [100 µM]
CCN(CC)CCCC(C)Nc1c2ccc(C)cc2nc2ccc(OC)cc12 (stereo not drawn)	34.9%
C#C[C@]1(O)CC[C@H]2[C@@H]3CC=C4c5nc(N)sc5CC[C@]4(C)[C@H]3CC[C@@]21C	80.8%
COc1cc(C)cc2oc3oc(=O)c(-c4nc5ccccc5s4)cc3c(=O)c12	109%
COC(=O)[C@]12CCC(C)(C)C[C@H]1C1=CC[C@@H]3[C@@]4(C)C/C(=C/c5cccnc5)C(=O)C(C)(C)[C@@H]4CC[C@@]3(C)[C@]1(C)CC2	-72.8% [100 µM] (active)
O=C(Nc1cccc(C2=NCCN2)c1)c1cccc(C(=O)Nc2cccc(C3=NCCN3)c2)c1	107%
CCOc1cc(NC(=O)c2ccccc2)c(OCC)cc1N	112%
CC1(C)CC[C@]2(C(=O)OC(=O)[C@]34CCC(C)(C)C[C@@H]3C3=CC[C@@H]5[C@@]6(C)CCC(=O)C(C)(C)[C@@H]6CC[C@@]5(C)[C@]3(C)CC4)CC[C@]3(C)C(=CC[C@@H]4[C@@]5(C)CCC(=O)C(C)(C)[C@@H]5CC[C@]43C)[C@H]2C1	98.2% [100 µM]
CCCc1cc2cc(-n3nc(C)c4c3CC(C)(C)CC4=O)cc(NC3CCSCC3)c2c(=O)[nH]1	46.9%
CC(=O)OC[C@]12CC[C@@H]([C@@H](C)C(N)=O)[C@@H]1[C@H]1CC[C@@H]3[C@@]4(C)CC[C@H](OC(C)=O)C(C)(C)[C@@H]4CC[C@@]3(C)[C@]1(C)CC2	-68.1% [100 µM] (active)

SMILES	growth
O=C(N/N=C/c1ccc([N+](=O)[O-])cc1)c1ccc(Br)o1	107%
O=[N+]([O-])c1ccc(O)c(-c2nc3ccccc3s2)c1	89.7%
COc1cccc(-c2[nH]c(=S)ncc2C(=O)c2ccccc2)c1	102%
COc1ccc2nc3c(cc2c1)C(=O)CC(C(F)(F)F)C3 (stereo not drawn)	84%
CCN(CC)CCCOc1ccc2c(c1)O/C(=C\c1cccc(OC)c1)C2=O	86.7%
CCc1cccc(Cl)c1	106%
CCCCCN(CCCCC)CCCCCCCCN1CCCc2ccccc21	74.8%
COc1ccc2c(c1)c(-c1noc(C(=O)c3cn(C)c4ncc(Br)cc34)n1)cn2C	92.9%
NS(=O)(=O)c1ccc(CCN2C(=O)/C(=C\c3ccccc3)C=C2c2ccc(Cl)cc2)cc1	105%
Cc1ncc(C(=O)Nc2ccc(CN3CCN(C)CC3)c(C(F)(F)F)c2)cc1C#Cc1c(N)ncc2ccc(C#N)cc12	58.4%
CCCCN(CCCC)CC(O)c1ccc(OCc2ccccc2)c2ccccc12 (stereo not drawn)	70%
CC[C@]12C=CCN3CC[C@@]4(c5ccc(OC)cc5N(C)[C@H]4[C@@](O)(C(=O)OC)[C@@H]1OC(=O)CCC(=O)O[C@H]1CC[C@H]4[C@@H]5CCC6=CC(=O)CC[C@@H]6[C@H]5CC[C@]14C)[C@@H]32	3.12% [100 µM] (active)
CC(C)c1ccc(/C=N/N=C(N)N)cc1	50.9%
C=C(C)[C@@H]1CC[C@]2(C(N)=O)CC[C@]3(C)[C@H](CC[C@@H]4[C@@]5(C)CC[C@H](O)C(C)(C)[C@@H]5CC[C@]43C)[C@@H]12	-39% [100 µM] (active)
CC1(C)CC[C@]2(C(=O)O)CC[C@]3(C)C(=CC[C@@H]4[C@@]5(C)C/C(=C/c6cccnc6)[C@H](O)C(C)(C)[C@@H]5CC[C@]43C)[C@@H]2C1	-37.5% [100 µM] (active)
C#CCNC(=O)CC[C@]1(C)[C@H]2CC[C@@H]3[C@@H]([C@@](C)(O)CCC=C(C)C)CC[C@@]3(C)[C@]2(C)CC[C@H]1C(=C)C	87.2% [100 µM]
CCOC(=O)c1nn(C2CCCCO2)c2ccc(NC(=O)CSc3nc4ccccc4c(=O)[nH]3)cc12 (stereo not drawn)	115%
O=C(Nc1ccc(Oc2ccc(F)cc2)c(Cl)c1)c1cccnn1	89.1%
CC(=O)n1cc(C=O)c2ccccc21	100%

From PubChem BioAssay (NCI)
